Experimental findings from PubChem BioAssay are described below.

Where “and” joins values, the source holds several entries; their conditions need not be identical. Equal values may be shown once. Calls of active or inactive are those of the source.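 How the source made its calls, unless noted: active means mean z-score across replicates of 1.96 or higher in either the MELAS or the Rieske mutant cell line; inactive means the rest.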

One experiment can be described thus: viability loss with induced miR-34 in A549 – imaging, A549 dox-inducible miR-34, nuclei and caspase counts, primary screen (AID 1347080). The settings on record: A549 miR-34 inducible, Hoechst nuclei count, 48 h; measured here: relative caspase fold change +Dox/-Dox.
For `Cc1cccc(C)c1NC(=O)C1CCCCN1C` (stereo unspecified), the fold change is 1.53 and 0.775 and 2.13.
On to `CCCCC(=O)N(Cc1ccc(-c2ccccc2-c2nn[nH]n2)cc1)[C@H](C(=O)O)C(C)C`, for which the fold change is 0.477 and 2.43.
Consider `Nc1ncnc2c1ncn2[C@@H]1O[C@H](CO)[C@@H](O)[C@@H]1O`, for which the fold change is 2.09 and 4.39 and 1.09.
On the same count and under the same terms, the figure for `O=c1ccc2ccc(O)c(O)c2o1` is 1.4 and 0.597; for `Cc1occc(=O)c1O` it is 0.534.
With `COc1ccc(-c2cc(=O)c3c(OC)c(OC)c(OC)c(OC)c3o2)cc1OC`, the fold change was 1.14 and 0.279.
For the compound `COC(=O)[C@H](c1ccccc1Cl)N1CCc2sccc2C1`, the fold change is 1.69 and 3.06 and 2.09.
Still for that read-out and setting: to `C[N+]1(C)CCCC(OC(=O)C(O)(c2ccccc2)c2ccccc2)C1` (stereo unspecified) belongs 0.965 and 1.32 and 4.07; to `O=[N+]([O-])c1cccc2cn[nH]c12`, 0.865 and 1.54 and 0.678.
The same measure, in the same setting: the figure for `C[C@H]1COc2c(N3CCN(C)CC3)c(F)cc3c(=O)c(C(=O)O)cn1c23` is 6.58 and 0.734.
Same read-out and setting: the figure for `COc1ccc(C[C@H](N)C(=O)N[C@H]2[C@@H](O)[C@H](n3cnc4c(N(C)C)ncnc43)O[C@@H]2CO)cc1` is 1.77 and 0.862; for `CC[C@H]1OC(=O)[C@H](C)[C@@H](O[C@H]2C[C@@](C)(OC)[C@@H](O)[C@H](C)O2)[C@H](C)[C@@H](O[C@@H]2O[C@H](C)C[C@H](N(C)C)[C@H]2O)[C@](C)(OC)C[C@@H](C)C(=O)[C@H](C)[C@@H](O)[C@]1(C)O` it is 4.5 and 0.962.

Staying with this experiment, now noted: A549 miR-34 inducible, Hoechst nuclei count, 48 h; measured here: total cells with miR-34 induction; stronger effect = lower value.
As to `Cc1cccc(C)c1NC(=O)C1CCCCN1C` (stereo unspecified), the cell count is 8050 and 8030 and 11600.
Consider `CCCCC(=O)N(Cc1ccc(-c2ccccc2-c2nn[nH]n2)cc1)[C@H](C(=O)O)C(C)C`, for which the cell count is 8040 and 10600.
Turning to `Nc1ncnc2c1ncn2[C@@H]1O[C@H](CO)[C@@H](O)[C@@H]1O`, the cell count is 9780 and 10000 and 8360.
The same measure, in the same setting: to `O=c1ccc2ccc(O)c(O)c2o1` belongs 7930 and 10100.
The same measure, in the same setting: the figure for `Cc1occc(=O)c1O` is 9050.
The same measure, in the same setting: the figure for `COc1ccc(-c2cc(=O)c3c(OC)c(OC)c(OC)c(OC)c3o2)cc1OC` is 9210 and 7680.
With `COC(=O)[C@H](c1ccccc1Cl)N1CCc2sccc2C1`, the cell count was 9850 and 11200 and 8380.
For the compound `C[N+]1(C)CCCC(OC(=O)C(O)(c2ccccc2)c2ccccc2)C1` (stereo unspecified), the cell count is 10300 and 8730 and 11200.
Same read-out and setting: the figure for `O=[N+]([O-])c1cccc2cn[nH]c12` is 10200 and 8750 and 8260; for `C[C@H]1COc2c(N3CCN(C)CC3)c(F)cc3c(=O)c(C(=O)O)cn1c23` it is 11000 and 8630.
Still for that read-out and setting: to `COc1ccc(C[C@H](N)C(=O)N[C@H]2[C@@H](O)[C@H](n3cnc4c(N(C)C)ncnc43)O[C@@H]2CO)cc1` belongs 1000 and 950; to `CC[C@H]1OC(=O)[C@H](C)[C@@H](O[C@H]2C[C@@](C)(OC)[C@@H](O)[C@H](C)O2)[C@H](C)[C@@H](O[C@@H]2O[C@H](C)C[C@H](N(C)C)[C@H]2O)[C@](C)(OC)C[C@@H](C)C(=O)[C@H](C)[C@@H](O)[C@]1(C)O`, 11300 and 8870.

The experiment is the same for the next values; noted with them: A549 miR-34 inducible, Hoechst nuclei count, 48 h; measured here: total cells without miR-34 induction.
On to `Cc1cccc(C)c1NC(=O)C1CCCCN1C` (stereo unspecified), for which the cell count is 8240 and 8660 and 13200.
Regarding `CCCCC(=O)N(Cc1ccc(-c2ccccc2-c2nn[nH]n2)cc1)[C@H](C(=O)O)C(C)C`, the cell count was 8430 and 12500.
Same read-out and setting: the figure for `Nc1ncnc2c1ncn2[C@@H]1O[C@H](CO)[C@@H](O)[C@@H]1O` is 10300 and 12000 and 9720.
The same measure, in the same setting: to `O=c1ccc2ccc(O)c(O)c2o1` belongs 8840 and 10800; to `Cc1occc(=O)c1O`, 6830; to `COc1ccc(-c2cc(=O)c3c(OC)c(OC)c(OC)c(OC)c3o2)cc1OC`, 9390 and 7920.
The same measure, in the same setting: the figure for `COC(=O)[C@H](c1ccccc1Cl)N1CCc2sccc2C1` is 10100 and 12600 and 9870; for `C[N+]1(C)CCCC(OC(=O)C(O)(c2ccccc2)c2ccccc2)C1` (stereo unspecified) it is 10800 and 10200 and 12500.
On to `O=[N+]([O-])c1cccc2cn[nH]c12`, for which the cell count is 9850 and 10100 and 9080.
As to `C[C@H]1COc2c(N3CCN(C)CC3)c(F)cc3c(=O)c(C(=O)O)cn1c23`, the cell count was 12300 and 10100.
Still for that read-out and setting: to `COc1ccc(C[C@H](N)C(=O)N[C@H]2[C@@H](O)[C@H](n3cnc4c(N(C)C)ncnc43)O[C@@H]2CO)cc1` belongs 976 and 910; to `CC[C@H]1OC(=O)[C@H](C)[C@@H](O[C@H]2C[C@@](C)(OC)[C@@H](O)[C@H](C)O2)[C@H](C)[C@@H](O[C@@H]2O[C@H](C)C[C@H](N(C)C)[C@H]2O)[C@](C)(OC)C[C@@H](C)C(=O)[C@H](C)[C@@H](O)[C@]1(C)O`, 12700 and 10400.

The nature of the next experiment: blockers of cellular phospholipid synthesis – cell-based, LOPAC library, screen 4, primary screen (AID 1347384; call rule not given here). Particulars: animal cells, phospholipid biosynthesis inhibition screen; at 10 µM.
`COc1ccc(/C=C/C(=O)Nc2ccccc2C(=O)O)cc1OC`: the compound was called inactive.
Still for that read-out and setting: to `O=c1ccc2ccc(O)c(O)c2o1` belongs “inactive”; to `CN(C)c1nc(N(C)C)nc(N(C)C)n1`, “inactive”.
`CC(C)NCC(O)COc1cccc2ccccc12` (stereo unspecified): the compound was called inactive.
`O=[N+]([O-])c1cccc2cn[nH]c12`: the result was inactive.
Same read-out and setting: the entry for `CC(C)NCC(O)COc1ccc(CC(N)=O)cc1` (stereo unspecified) is “inactive”.
As to `CNCCC(Oc1ccc(C(F)(F)F)cc1)c1ccccc1` (stereo unspecified), the outcome was inactive.
Same read-out and setting: the entry for `CC1=C(/C=C/C(C)=C/C=C/C(C)=C\C(=O)O)C(C)(C)CCC1` is “inactive”.

The next experiment can be described thus: MELAS cybrid and Rieske KO viability enhancers – cell-based, MELAS cybrids, Rieske KO mouse fibroblasts, CellTiter-Glo, primary screen (AID 1508586).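 Further: z relative to plate mean and SD of compound and empty wells.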 The settings on record: MELAS cybrid survival, low glucose, CellTiter-Glo 48 h; stronger effect = higher value.
Consider `CS(=O)(=O)c1ccc(C2=C(c3ccccc3)C(=O)OC2)cc1`, for which the z-score was -0.068 (inactive) and 0.18 (inactive) and -0.373 (inactive).
Same read-out and setting: the figure for `Cc1cccc(C)c1NC(=O)C1CCCCN1C` (stereo unspecified) is -0.27 (inactive) and -0.937 (inactive); for `COc1ccc(/C=C/C(=O)Nc2ccccc2C(=O)O)cc1OC` it is 0.761 (inactive) and 0.318 (inactive).
Same read-out and setting: to `CCCCC(=O)N(Cc1ccc(-c2ccccc2-c2nn[nH]n2)cc1)[C@H](C(=O)O)C(C)C` belongs 0.123 (inactive) and -0.397 (inactive).
Same read-out and setting: the figure for `CC(C(=O)O)c1ccc(-c2ccccc2)c(F)c1` (stereo unspecified) is -0.289 (inactive) and 0.565 (inactive) and 0.434 (inactive); for `Nc1ncnc2c1ncn2[C@@H]1O[C@H](CO)[C@@H](O)[C@@H]1O` it is -2.73 (inactive) and -2.26 (inactive); for `O=c1ccc2ccc(O)c(O)c2o1` it is -0.407 (inactive).
As for `CN(C)c1nc(N(C)C)nc(N(C)C)n1`, the z-score is -0.405 (inactive) and 0.759 (inactive) and 0.19 (inactive).
The same measure, in the same setting: the figure for `COc1ccc(-c2cc(=O)c3c(OC)c(OC)c(OC)c(OC)c3o2)cc1OC` is -0.237.
Consider `COC(=O)[C@H](c1ccccc1Cl)N1CCc2sccc2C1`, for which the z-score is -0.401 (inactive) and -0.448 (inactive).
Consider `C[N+]1(C)CCCC(OC(=O)C(O)(c2ccccc2)c2ccccc2)C1` (stereo unspecified), for which the z-score is 0.378 (inactive).
Same read-out and setting: to `C[C@H]1COc2c(N3CCN(C)CC3)c(F)cc3c(=O)c(C(=O)O)cn1c23` belongs -0.0762 (inactive); to `CC(C)NCC(O)COc1ccc(CC(N)=O)cc1` (stereo unspecified), -0.4 (inactive); to `CNCCC(Oc1ccc(C(F)(F)F)cc1)c1ccccc1` (stereo unspecified), 1.26 (inactive) and -0.395 (inactive) and -0.285 (inactive).
On to `CC1=C(/C=C/C(C)=C/C=C/C(C)=C\C(=O)O)C(C)(C)CCC1`, for which the z-score was -0.17 (inactive).
On to `COc1ccc(C[C@H](N)C(=O)N[C@H]2[C@@H](O)[C@H](n3cnc4c(N(C)C)ncnc43)O[C@@H]2CO)cc1`, for which the z-score is 0.777 (inactive).
On to `CC[C@H]1OC(=O)[C@H](C)[C@@H](O[C@H]2C[C@@](C)(OC)[C@@H](O)[C@H](C)O2)[C@H](C)[C@@H](O[C@@H]2O[C@H](C)C[C@H](N(C)C)[C@H]2O)[C@](C)(OC)C[C@@H](C)C(=O)[C@H](C)[C@@H](O)[C@]1(C)O`, for which the z-score was -0.605 (inactive) and -0.357 (inactive).
